Among all 2,300 compounds or so, about 1,400 (61%) were called active. Roughly 29% stayed inconclusive and do not appear here. Calls follow the shape of the dose curve; as a rule, active = well fitted inhibition curve with a large enough effect; inconclusive = small, poorly fitted or top-dose-only effect, or effect the other way; inactive = no such curve, though single readings can be large or run the other way. So high a share suggests a set chosen from earlier hits. Some of the results follow.
assay: Confirmation screen for delayed death inhibitors of the malarial parasite plastid, 96 hour incubation; also: nearly all actives have a fitted effect of over 60% in size; conditions: P. falciparum luciferase growth in erythrocytes; series mostly up to 28.7 µM
Procedure, shortened: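 Erythrocytes infected with luciferase-expressing P. falciparum (2% hematocrit, 0.1% parasitemia final) in RPMI 1640 with 0.5% Albumax, exposed to compounds 96 h at 37 C, 5% CO2. Growth inhibition read as decreased luciferase luminescence.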
Potency is read from the fitted curve at half-maximal effect.

Row | SMILES | Potency
1 | CCC(=O)Nc1cccc(C2=NOC3(C2)C[C@@H](C(N)=O)N(C(=O)c2cc([N+](=O)[O-])cc([N+](=O)[O-])c2C)C3)c1 (stereo partly drawn) | 11.2 µM (active)
2 | O=C(Nc1cc(Cl)ccc1N1CCCC1)C1=NN(c2ccccc2)C(=O)CC1 | 12.6 µM (active)
3 | CCS(=O)(=O)c1nc(S(=O)(=O)c2ccc(C)cc2)c(N2CCC3(CC2)OCCO3)s1 | 10 µM (active)
4 | COc1ccc(CCNC(=O)C(=O)NCC2OCCN2S(=O)(=O)c2ccc3c(c2)OCCO3)cc1OC (stereo not drawn) | 11.2 µM (active)
5 | O=C(CCN1C(=O)/C(=C/c2ccccc2)SC1=S)NCCc1ccc(O)cc1 | inactive
6 | COc1ccc(OC)c(/C=C/c2c([N+](=O)[O-])c(=O)n(C)c(=O)n2C)c1 | 12.6 µM (active)
7 | CCN(CC)CCNC(=O)C1c2cc(OC)c(OC)cc2C(=O)N2CCc3ccccc3C12 (stereo not drawn) | 2.24 µM (active)
8 | CC(C)c1cc(NC(=O)CCl)on1 | 7.08 µM (active)
9 | CCCN1CCN(CCCNC(=O)c2cc3c(s2)-c2c(C)cccc2OC3)CC1 | 12.6 µM (active)
10 | C=CCN(c1ccccc1)S(=O)(=O)c1cccc(C(=O)N2CC(C)CC(C)C2)c1 (stereo not drawn) | 12.6 µM (active)
11 | CCN1CCN(c2ccc(NC(=O)c3ccc([N+](=O)[O-])o3)cc2Cl)CC1 | 7.94 µM (active)
12 | Cc1c(C(=O)N2CCC(n3nccc3NC(=O)C3CC3)CC2)[nH]c2ccc(Cl)cc12 | 14.1 µM (active)
13 | CCN1C(=O)[C@@H]2Cc3c([nH]c4ccccc34)C(c3ccc(OC)cc3)N2C1=S (stereo partly drawn) | 11.2 µM (active)
14 | Clc1cccc(Cl)c1C[n+]1ccc2ccccc2c1 | 1.26 µM (active)
15 | Cc1ccc(NC(=O)CN2C(=O)S/C(=C\c3ccccn3)C2=O)cc1C | inactive
16 | O=C(CCCN1C(=O)/C(=C/c2cccs2)SC1=S)Nc1ccc(O)cc1 | 7.08 µM (active)
17 | O=C(/C=C/c1ccncc1)c1ccc(NC(=O)c2ccccc2F)cc1 | 12.6 µM (active)
18 | CCC[C@H]1C[C@H](C(=O)N[C@@H]([C@H]2O[C@@H](SC)[C@@H](O)[C@@H](O)[C@@H]2O)[C@H](C)Cl)N(C)C1 | 0.199 µM (active)
19 | COc1ccc(S(=O)(=O)N2CCCN(S(=O)(=O)c3ccc(OC)c(C)c3)CC2)cc1C | 12.6 µM (active)
20 | O=C(CCN1C(=O)/C(=C\c2ccc(F)cc2)SC1=S)Nc1ccccc1 | inactive
21 | Cc1cc(=O)n2nc(N3CCC(C(=O)NCc4ccc(Cl)cc4)CC3)sc2n1 | 10 µM (active)
22 | CCOc1ccc2c(c1)sc(N)[n+]2Cc1cc(C)cc2cccnc12 | 3.98 µM (active)

Row | SMILES | Potency
23 | Cc1ccc(-n2c(SCC(=O)Nc3ncc(Cl)cc3Cl)nc3ccccc32)cc1 | 11.2 µM (active)
24 | COc1ccc(Cn2c(O)c(C=Nc3ccc(O)cc3)c3ccccc3c2=O)cc1 | 7.94 µM (active)
25 | Cc1ccc(NC2=CC(=O)CC(C)(C)C2)cc1Cl | 12.6 µM (active)
26 | Cc1cccc(C)c1OCc1cc(C(=O)N(C)Cc2nc3ccccc3[nH]2)no1 | 14.1 µM (active)
27 | COc1cc(CNc2cccc(C(=O)O)c2)cc(Br)c1OCC(=O)NC(C)(C)C | 12.6 µM (active)
28 | O=C(c1ccccc1)N1CCCC(c2ccc(Cl)cc2)=N1 | 12.6 µM (active)
29 | Cc1ccccc1-n1c(SCC(=O)c2c(N)n(C3CC3)c(=O)[nH]c2=O)nnc1N1CCOCC1 | 7.94 µM (active)
30 | CCCn1cc(S(=O)(=O)c2ccc(Cl)cc2)c(=O)c2cc(OC)ccc21 | 11.2 µM (active)
31 | CCc1nc(SCC(=O)N2c3ccccc3CC2C)c2c(C)c(C)sc2n1 (stereo not drawn) | 11.2 µM (active)
32 | CCCCCNc1nc2sc3c(c2c(=O)n1-c1cccc(Cl)c1)CCN(C)C3 | 2.24 µM (active)
33 | CCOC(=O)c1c(NC(=O)CSc2c[nH]c3ccccc23)sc2c1CCCC2 | 12.6 µM (active)
34 | CN1C(=O)c2ccccc2N(C)C1c1cccc(O)c1 (stereo not drawn) | 15.8 µM (active)
35 | CCc1nc(Nc2ccncc2)c2oc3ccccc3c2n1 | 3.98 µM (active)
36 | CCOc1ccc(C(C)=O)cc1COc1ccc(-c2nnco2)cc1 | 11.2 µM (active)
37 | Cc1cccc(Cn2nc(C(C)(C)C)cc2C(=O)Nc2ccc(F)cc2)c1 | 3.55 µM (active)
38 | Cc1ccn2c(NC3CCCC3)c(-c3ccccn3)nc2c1 | 3.16 µM (active)
39 | CCC(C(=O)NCCc1ccccc1OC)n1nc(C)c2c(C)n(-c3ccccc3)nc2c1=O (stereo not drawn) | 10 µM (active)
40 | COc1ccc(N2C(=O)C3C(C2=O)C(C(=O)c2ccc(Cl)cc2)N2CCCC32)cc1 (stereo not drawn) | inactive
41 | CCCN1CCN(C(=O)C2CCN(S(=O)(=O)c3ccc4c(c3)NC(=O)C(C)S4)CC2)CC1 (stereo not drawn) | 7.08 µM (active)
42 | O=C(O)c1nn(CCSc2ccccc2F)c(=O)c2ccccc12 | inactive
43 | O=C(CSc1nc2cc([N+](=O)[O-])ccc2n1-c1ccccc1)NCc1ccc2c(c1)OCO2 | 11.2 µM (active)
44 | CCn1cc(C(=O)O)c(=O)c2cc(F)c(N/N=C/c3ccccc3)cc21 | 10 µM (active)

Row | SMILES | Potency
45 | CCC1CCC(C(=O)NC(CCSC)C(=O)NCCN(CC(C)C)CC(C)C)CC1 (stereo not drawn) | 7.08 µM (active)
46 | Cn1c(=O)oc2cc(S(=O)(=O)NCCC(=O)NCc3ccc(F)cc3)ccc21 | 12.6 µM (active)
47 | COCCN(C(=O)c1ccccc1F)c1nnc(-c2ccc(OC)cc2)s1 | 7.08 µM (active)
48 | COc1ccccc1/C=C/C(=O)c1ccccc1 | 14.1 µM (active)
49 | CC(C)NC(=S)N/N=C/c1sc(N2CCCCC2)nc1-c1cccs1 | 5.01 µM (active)
50 | CC1CCN(C(=O)Cn2c(=O)oc3cc(S(=O)(=O)N4CCCCC4)ccc32)CC1 | 12.6 µM (active)
51 | C=CCOc1ccc(/C=C\c2nc(O)c([N+](=O)[O-])c(=O)[nH]2)cc1OC | 12.6 µM (active)
52 | O=C(C#Cc1ccccc1)Nc1cccc(F)c1 | 1 µM (active)
53 | COc1cccc(NC(=O)CSc2nc3ccccc3nc2N2CCCC2)c1 | 12.6 µM (active)
54 | CCN(CC)CCC[C@H](C)Nc1c2ccc(Cl)cc2nc2ccc(OC)cc12 | 0.224 µM (active)
55 | O=C(NC(=C(Cl)Cl)S(=O)(=O)c1ccc(Cl)cc1)c1ccccc1 | inactive
56 | CCN(CC)C1=N/C(=C\c2ccc(OC)cc2)C(=O)N1c1ccccc1 | 12.6 µM (active)
57 | COc1ccccc1N1CCN(CCCCN2C(=O)C3CCCCN3C2=O)CC1 (stereo not drawn) | 12.6 µM (active)
58 | CCOC(=O)c1c(S(=O)(=O)NCC(=O)N2CCN(c3ccccc3OC)CC2)c(C)n(C)c1C | 12.6 µM (active)
59 | CCCn1c(=NC(=O)CCS(=O)(=O)c2ccccc2)sc2cc(S(N)(=O)=O)ccc21 | 12.6 µM (active)
60 | C=C1C(=O)[C@@]23[C@H](O)C[C@@H]4C(C)(C)CC[C@H](O)[C@]4(C)[C@@H]2C[C@H](O)[C@@H]1[C@H]3O | 14.1 µM (active)
61 | Cn1nnnc1Sc1ncnc2scc(-c3ccc[nH]3)c12 | 11.2 µM (active)
62 | Cn1c(CCn2ccccc2=O)nc2cc(NC(=O)COc3ccccc3)ccc21 | 10 µM (active)
63 | CCOc1ccc(C2NC(=S)NC3=C2CCc2ccccc23)cc1 (stereo not drawn) | 14.1 µM (active)
64 | COc1ccc(C)cc1S(=O)(=O)Nc1cccc(-c2ccc(N3CCCCCC3)nn2)c1 | 10 µM (active)
65 | COc1ccc(NC(=O)N2CCCc3cc(C)ccc32)c(OC)c1 | 12.6 µM (active)
66 | O=C(COC(=O)c1c2c(nc3ccccc13)CCN(Cc1ccccc1)C2)Nc1c(F)cccc1F | 5.01 µM (active)

Row | SMILES | Potency
67 | N#C/C(=C\C=C\c1ccccc1[N+](=O)[O-])C(=O)NC1CCCCC1 | 5.01 µM (active)
68 | O=C(O)c1ccc(/C=N/NC(=O)c2ccc3c(c2)OCCO3)cc1 | inactive
69 | OC(c1ccccc1)(c1ccccc1)C1CCN(C(=S)NCCc2ccccc2)CC1 | 5.01 µM (active)
70 | O=S1(=O)C=C(Sc2nc3cc(Cl)ccc3o2)c2ccccc21 | 4.47 µM (active)
71 | Cc1ccc(Nc2nc(=O)c3cccnc3s2)c(Br)c1 | inactive
72 | C/C(=C\C(=O)OCCCCCCCCC(=O)O)C[C@@H]1OC[C@H](C[C@@H]2O[C@H]2[C@@H](C)[C@H](C)O)[C@@H](O)[C@H]1O | 0.501 µM (active)
73 | CC(=O)NC(=O)COC(=O)/C=C/c1c(C)nn(Cc2c(Cl)cccc2Cl)c1Cl | inactive
74 | CCCCCCn1c(=O)[nH]c2nc3cc(N)ccc3nc2c1=O | 14.1 µM (active)
75 | C#CCOCCOCCOCCNc1nc(N2CCN(C(=O)Cn3cc(CC(C)O)nn3)CC2)nc(N2CCN(C(=O)[C@H]([C@@H](C)CC)n3cc(CCCN=C(N)N)nn3)CC2)n1 (stereo partly drawn) | 1 µM (active)
76 | Cn1c(=O)c(=O)n(C)c2cc(N3CCCCC3)c(NS(=O)(=O)c3ccc(Br)cc3)cc21 | 12.6 µM (active)
77 | S=c1[nH]nc(-c2ccccc2)n1/N=C/c1ccc(-c2ccccc2Cl)o1 | inactive
78 | Cc1ccc2c(c1)cc(C(=O)NCc1ccccc1)n2C | inactive
79 | Cc1nn(-c2ccccc2)c(N2CCCC2)c1/C=N/NC(=S)Nc1ccccc1F | 12.6 µM (active)
80 | Cc1nn(CCCC(=O)NCc2ccco2)c(=O)c2nn(-c3ccccc3)c(C)c12 | 11.2 µM (active)
81 | CC1CCN(c2ccc3nnc(CCC(=O)N4CCN(c5ccccc5F)CC4)n3n2)CC1 | 10 µM (active)
82 | Cn1c2ccccc2c(=O)c2ccc(C#Cc3ccc(N)cc3)cc21 | 11.2 µM (active)
83 | COc1ccc(C2c3[nH]c4ccccc4c3CCN2Cc2ccoc2)c(F)c1 (stereo not drawn) | 12.6 µM (active)
84 | Cc1cccc(N(Cc2ccccc2)C(=O)CSC(C)C(=O)Nc2cc(C)on2)c1 (stereo not drawn) | 8.91 µM (active)
85 | CCCSCCCNC(=O)c1ccccc1NC(=O)C1=CSCCO1 | 12.6 µM (active)
86 | Cc1cccc(-n2ccc(=O)c(C(=O)Nc3ccc(S(=O)(=O)N4CCOCC4)cc3)n2)c1 | 5.01 µM (active)
87 | Cc1ccccc1C(=O)Nc1ccc2c(c1)CCCN2C(=O)c1cccs1 | 12.6 µM (active)
88 | Cc1cc(C)cc(NC(=O)c2cc(S(=O)(=O)NCc3ccco3)ccc2F)c1 | inactive

Source: PubChem BioAssay AID504848 (National Center for Advancing Translational Sciences (NCATS), 2011)
